High-throughput results: PubChem, National Center for Advancing Translational Sciences (NCATS)
KCNH2 3.1 block: qHTS for Inhibitors of KCHN2 3.1: Mutant qHTS; actives 0.95% (n = 340,000); U2OS KCNH2 3.1, thallium flux FluxOr; hits give low values; activity change, % (tested at about 1.8 µM); Potassium voltage-gated channel subfamily H member 2, brain isoform KCNH2 3.1 (human); AID 720553, 2013;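 active means maximum activity change below -70%; inconclusive means maximum activity change from -70% to -50%; inactive means maximum activity change above -50%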;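 further: thallium influx rate constant from kinetic fluorescence after stimulation buffer; on the % scale 0 is the no-effect control and ±100 the full control effect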
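U2OS cells transduced with KCNH2 3.1 mutant virus (1.77 x 10^8 /mL, 4 h), plated overnight at 37 C, loaded 45 min with FluxOr dye plus Red40 quencher. Thallium flux rate constant from kinetic reads after stimulation buffer, normalised to controls.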
GLP1R inv ag: qHTS of GLP-1 Receptor Inverse Agonists (Inhibition Mode); HEK293 GLP-1R CRE-luciferase, luminescence, 24 h; GLP-1R form is constitutively active; Glucagon-like peptide 1 receptor (Homo sapiens), P43220; actives 1.6% (n = 410,000); Potency, µM (highest dose often 38.3 µM), inactives show at the top dose activity change, negative = inhibition, actives largely listed as inhibitors; further: potency means the concentration at half of the fitted maximal effect; on the % scale 0 is the no-effect control and ±100 the full control effect; nearly all actives have a fitted effect of over 55% in size
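HEK293 cells stably co-expressing constitutively active GLP-1R and a cAMP-responsive luciferase reporter were seeded in DMEM with 10% Nu serum, given compounds after 12 h, and incubated 24 h at 37 deg C. Luminescence was then read.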
GLS inhibitor: qHTS for Inhibitors of Glutaminase (GLS); Glutaminase kidney isoform, mitochondrial (Homo sapiens), O94925; GLS enzymatic activity, qHTS titration; Potency, µM (highest dose often 45.5 µM), for the others: at the highest dose activity change, negative = inhibition, hits mostly inhibitors; actives 0.21% (n = 410,000); AID 624170, 2012; further: potency means the concentration at half of the fitted maximal effect; on the % scale 0 is the no-effect control and ±100 the full control effect
Target sequence (O94925 whole entry, looked up, canonical isoform): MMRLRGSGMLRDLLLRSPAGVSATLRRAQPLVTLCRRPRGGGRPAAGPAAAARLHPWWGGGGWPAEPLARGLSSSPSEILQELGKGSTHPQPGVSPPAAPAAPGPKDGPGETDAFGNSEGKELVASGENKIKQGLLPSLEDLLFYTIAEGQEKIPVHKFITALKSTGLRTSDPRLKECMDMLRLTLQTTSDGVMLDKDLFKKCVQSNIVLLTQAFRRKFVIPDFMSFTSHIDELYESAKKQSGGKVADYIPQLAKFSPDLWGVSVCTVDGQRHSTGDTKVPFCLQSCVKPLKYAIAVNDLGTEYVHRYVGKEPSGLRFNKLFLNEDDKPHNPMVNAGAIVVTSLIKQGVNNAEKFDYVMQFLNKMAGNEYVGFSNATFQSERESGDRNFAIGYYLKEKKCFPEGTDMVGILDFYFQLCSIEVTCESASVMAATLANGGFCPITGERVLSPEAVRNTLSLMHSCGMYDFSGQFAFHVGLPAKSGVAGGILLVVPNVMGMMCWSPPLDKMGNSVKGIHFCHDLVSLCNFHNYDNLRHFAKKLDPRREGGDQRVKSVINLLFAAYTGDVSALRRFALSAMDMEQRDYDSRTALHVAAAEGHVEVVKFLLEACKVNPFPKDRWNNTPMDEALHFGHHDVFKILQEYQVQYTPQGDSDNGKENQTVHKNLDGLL
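Assay buffer: 45 mM KH2PO4 pH 8.2, 0.02% Tween-20. hKGA acts on L-glutamine (1 mM solution added); product glutamate is reported by an oxidase/peroxidase Amplex Red coupling, with fluorescence taken at baseline and 30 min.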
GLP1R ag: qHTS of GLP-1 Receptor Agonists; Glucagon-like peptide 1 receptor (Homo sapiens), P43220; HEK293 GLP-1R CRE-luciferase, luminescence, 4-6 h; cells express a hypersensitive GLP-1R form; Potency, µM (top dose mostly 45.6 µM), for inactives: at the highest dose activation, hits mostly activators; actives 0.007% (n = 380,000); further: potency means the concentration at half of the fitted maximal effect; % of control where 0% means no effect
hERG WT inh: qHTS for Inhibitors of KCHN2 3.1: Wildtype qHTS | AID 720551, 2013 | U2OS, BacMam KCNH2, thallium flux FluxOr; hits give low values | Voltage-gated inwardly rectifying potassium channel KCNH2 (Homo sapiens), Q12809 | actives 0.37% (n = 340,000) | activity change, % at 1.84 µM;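 active means maximum activity change below -70%; inconclusive means maximum activity change between -70% and -50%; inactive means maximum activity change above -50%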; further: on the % scale 0 is the no-effect control and ±100 the full control effect
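U2OS cells were transduced with wild-type KCNH2 virus (2.03 x 10^8 / mL) for 4 h at room temperature, then cultured overnight at 37 C. Thallium flux was read with FluxOr dye. Rate constants were normalized to DMSO controls.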
GLP1R cytotox: qHTS of GLP-1 Receptor Inverse Agonists: Cytotox Screen. HEK293 cAMP-luciferase reporter cells, luminescence, 24 h. Potency, µM (series often up to 38.3 µM), inactives show top-dose activity change, negative = inhibition, hits mostly inhibitors. actives 0.13% (n = 410,000). AID 624418, 2012;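 further: loss of luciferase light is scored as toxicity; potency means the concentration at half of the fitted maximal effect; on the % scale 0 is the no-effect control and ±100 the full control effect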
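Seeding density was 200 cells/uL; after overnight-length (12 h) culture, 23 nL compounds went on for 24 h at 37 °C. Readout used a luciferase detection reagent, luminescence taken after 12 min at room temperature.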
* hit, by the source's call; ? = inconclusive; / = no result given. Sampled rows, rich in hits. Any-hit rate of the full collection: about 2.8%. Unless noted, the call rests on the fitted dose curve; in most records, active means well fitted curve in the direction sought with a large enough effect; inconclusive means small, poorly fitted or top-dose-only effect, or another doubt; inactive means no such curve, though single readings can be large; an effect the other way counts as inactive or inconclusive.

SMILES	KCNH2 3.1 block	GLP1R inv ag	GLS inhibitor	GLP1R ag	hERG WT inh	GLP1R cytotox
CCCC(=O)Nc1cc(-c2nnc3c4ccccc4c(C)nn23)ccc1C	/	3%	2%	/	/	0%
CCOc1ccc(-c2cn3c(n2)sc2cc(C(=O)NCCCN(CC)CC)ccc23)cc1	/	10µM*	3%	/	/	?
CN(C)c1ccc(C(=S)N2CCCC2)cc1Br	2	?	-6%	7%	-6	10%
Cc1csc2c(=O)sc(NC(=O)c3ccc(F)cc3)nc12	17	15%	0%	1%	-5	19%
Cc1ccnc(NS(=O)(=O)c2ccc(NC(=O)c3cccc(Cl)c3)cc2)n1	1	0%	1%	-1%	10	-2%
O=C(Nc1cc(Cl)ccc1Oc1ccccc1)C1=COCCO1	-74*	?	-15%	7%	6	7%
OCC1(CCOc2ccccc2)CCN(Cc2cccn2-c2ncccn2)CC1	-93*	1%	0%	-4%	-16	-8%
COc1cc(OC)c2c(-c3ccccc3)cc(=O)oc2c1C(CCN1CCOCC1)c1ccc2c(c1)OCO2 (centres undefined)	-32	?	-1%	-7%	1	-20%
O=C(CN1CCN(C(=O)C2CCN(C(=O)/C=C/c3ccccc3)CC2)CC1)Nc1ccc(F)cc1	-99*	-41%	4%	-42%	-39	-3%
O=C1CC(N2CCN(c3ccccn3)CC2)C(=O)N1CC(c1ccccc1)c1ccccc1 (centres undefined)	-32	13µM*	0%	-1%	-16	0%
COc1cc(NC(=O)c2cc(Cl)c(OC)c(Cl)c2)ccc1NC(=O)c1cc2ccccc2o1	/	19%	-6%	/	/	12%
CN(C)C1(CNC(=O)c2cccc(S(=O)(=O)NCc3ccccc3)c2)CCCCC1	7	?	4%	2%	-3	9%
COc1ccc(-c2ccc(C(=O)Nc3cccc(C(F)(F)F)c3)c3occc23)c(C)c1	/	4.5µM*	-4%	-1%	/	-5%
Cc1c(C)c2cc3c(c(C)c2oc1=O)OCN(CCc1ccccc1)C3	/	13%	-7%	/	/	140%
NC(=O)CC(NC(=O)Cc1ccc(Br)cc1)c1ccc(NCC2CC2)c([N+](=O)[O-])c1 (centres undefined)	-82*	-14%	1%	-4%	-32	-8%
O=C(NNS(=O)(=O)c1ccccc1)c1ccc(O)cc1	-10	-5%	26%	-5%	-3	0%
O=c1c2cccc(Cl)c2nc2n1Cc1ccccc1-2	-26	23%	13µM*	1%	-11	31%
C=CCNC(=O)COC(=O)c1c2c(nc3ccccc13)CCC2	0	6%	3%	5%	2	7%
CCCOc1ccc(C2C(=O)N(C3CCCCCC3)CC(=O)N2CCCOCC)cc1OC (centres undefined)	/	13%	2%	/	/	0%
Cc1ccc(NS(=O)(=O)c2ccc(NC(=O)C(C)Sc3ccc(Cl)cc3)cc2)c(C)c1 (centres undefined)	-17	10µM*	7%	2%	-14	12%
